# Measured values as given in the supplement of paper PMC10849652.
# Of roughly 7,900 targets only a part is listed; those with a hit were picked by preference. About 0.6% of all pairs of compound and target were hits. A number with no mark means an inactive call.
# Legend:
# Experiment in all cases: log2 fold change, soluble protein after heating vs DMSO (PISA); higher = thermal stabilisation; K562 cells, 10 uM, 30 min; active = over 0.2 and 3.5 SD of the protein, either way, in both replicates (recomputed)
# saracatinib = compound: CN1CCN(CCOc2cc(OC3CCOCC3)c3c(Nc4c(Cl)ccc5c4OCO5)ncnc3c2)CC1 [saracatinib]
# Method in brief: (§1)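 Thermal stability values are relative to control samples and come from duplicates. They are expressed as log2 fold changes. For measurement, K562 cells (2×10^6 cells/mL) received 10 μM compound for 30 min, and aliquots were heated for 3 min over 48°C-58°C, pooled, and extracted at 4°C in PBS with 0.5% NP-40. Soluble protein, the supernatant after 21,000xg for 90 min, was quantified by TMTpro 16plex LC-MS/MS with equalised channel sums.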
# sotrastaurin = compound: CN1CCN(c2nc(C3=C(c4c[nH]c5ccccc45)C(=O)NC3=O)c3ccccc3n2)CC1 [sotrastaurin]
# Method in brief: as §1
# alvocidib = compound: CN1CC[C@H](c2c(O)cc(O)c3c(=O)cc(-c4ccccc4Cl)oc23)[C@H](O)C1 [alvocidib]
# Method in brief: as §1
# Tubastatin A = compound: CN1CCc2c(c3ccccc3n2Cc2ccc(C(=O)NO)cc2)C1 [Tubastatin A]
# Method in brief: as §1
# [1] = compound: CNC(=O)C1=CC=CC=C1NC2=NC(=NC=C2Cl)NC3=C(C=C(C=C3)N4CCOCC4)OC
# Method in brief: as §1
# defactinib = compound: CNC(=O)c1ccc(Nc2ncc(C(F)(F)F)c(NCc3nccnc3N(C)S(C)(=O)=O)n2)cc1 [defactinib]
# Method in brief: as §1
# rucaparib = compound: CNCc1ccc(-c2[nH]c3cc(F)cc4c3c2CCNC4=O)cc1 [rucaparib]
# Method in brief: as §1
# [2] = compound: CNc1nc(-c2ccc3c(N)n[nH]c3c2)cc(N2C[C@@H](C(=O)NC3CCCCC3)CC[C@H]2C)n1
# Method in brief: as §1
# encorafenib = compound: COC(=O)N[C@@H](C)CNc1nccc(-c2cn(C(C)C)nc2-c2cc(Cl)cc(NS(C)(=O)=O)c2F)n1 [encorafenib]
# Method in brief: as §1
# [3] = compound: COC(=O)[C@H](CCSC)NC(=O)C1=C(C=C(C=C1)NC[C@H](CS)N)C2=CC=CC=C2
# Method in brief: as §1
# Sequence of UniProt Q9Y6R0 (Q9Y6R0 whole entry, looked up): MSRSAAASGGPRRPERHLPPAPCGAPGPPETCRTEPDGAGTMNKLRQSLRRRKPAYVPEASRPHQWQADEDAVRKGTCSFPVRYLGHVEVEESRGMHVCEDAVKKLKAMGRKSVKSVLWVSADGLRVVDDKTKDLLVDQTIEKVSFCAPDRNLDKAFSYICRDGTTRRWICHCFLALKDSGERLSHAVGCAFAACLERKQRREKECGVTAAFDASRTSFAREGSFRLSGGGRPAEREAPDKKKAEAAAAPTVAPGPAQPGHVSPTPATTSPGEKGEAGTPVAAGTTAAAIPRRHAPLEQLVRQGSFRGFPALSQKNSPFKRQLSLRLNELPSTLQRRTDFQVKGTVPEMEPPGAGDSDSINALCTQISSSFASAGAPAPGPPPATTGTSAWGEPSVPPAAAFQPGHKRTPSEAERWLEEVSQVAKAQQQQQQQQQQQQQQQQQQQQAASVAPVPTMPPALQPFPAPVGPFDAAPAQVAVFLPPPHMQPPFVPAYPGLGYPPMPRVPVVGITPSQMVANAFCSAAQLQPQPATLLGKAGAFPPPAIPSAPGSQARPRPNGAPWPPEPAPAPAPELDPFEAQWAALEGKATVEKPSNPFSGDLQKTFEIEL
# Sequence of UniProt Q9UH92 (Q9UH92 whole entry, looked up): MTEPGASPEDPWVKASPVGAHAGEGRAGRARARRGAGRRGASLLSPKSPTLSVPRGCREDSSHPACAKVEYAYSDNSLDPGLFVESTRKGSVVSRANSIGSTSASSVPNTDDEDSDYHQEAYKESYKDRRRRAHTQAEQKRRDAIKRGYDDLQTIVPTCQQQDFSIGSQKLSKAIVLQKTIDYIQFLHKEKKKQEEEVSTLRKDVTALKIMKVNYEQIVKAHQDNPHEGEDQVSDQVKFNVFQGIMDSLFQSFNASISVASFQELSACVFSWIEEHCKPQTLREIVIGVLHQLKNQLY
# Sequence of UniProt P56556 (P56556 whole entry, looked up): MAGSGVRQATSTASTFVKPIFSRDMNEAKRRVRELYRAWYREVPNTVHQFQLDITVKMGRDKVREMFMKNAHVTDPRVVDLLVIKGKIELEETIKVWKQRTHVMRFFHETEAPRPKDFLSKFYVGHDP
# Sequence of UniProt P51948 (P51948 whole entry, looked up): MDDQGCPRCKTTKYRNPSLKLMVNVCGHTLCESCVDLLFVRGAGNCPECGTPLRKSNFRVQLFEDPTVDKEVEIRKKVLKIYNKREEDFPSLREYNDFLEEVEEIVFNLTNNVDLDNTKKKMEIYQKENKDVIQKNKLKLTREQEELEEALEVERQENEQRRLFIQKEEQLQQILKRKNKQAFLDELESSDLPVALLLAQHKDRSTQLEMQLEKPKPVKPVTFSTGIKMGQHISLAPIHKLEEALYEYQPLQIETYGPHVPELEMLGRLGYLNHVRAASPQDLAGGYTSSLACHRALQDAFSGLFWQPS
# Sequence of UniProt Q9UHC9 (Q9UHC9 whole entry, looked up): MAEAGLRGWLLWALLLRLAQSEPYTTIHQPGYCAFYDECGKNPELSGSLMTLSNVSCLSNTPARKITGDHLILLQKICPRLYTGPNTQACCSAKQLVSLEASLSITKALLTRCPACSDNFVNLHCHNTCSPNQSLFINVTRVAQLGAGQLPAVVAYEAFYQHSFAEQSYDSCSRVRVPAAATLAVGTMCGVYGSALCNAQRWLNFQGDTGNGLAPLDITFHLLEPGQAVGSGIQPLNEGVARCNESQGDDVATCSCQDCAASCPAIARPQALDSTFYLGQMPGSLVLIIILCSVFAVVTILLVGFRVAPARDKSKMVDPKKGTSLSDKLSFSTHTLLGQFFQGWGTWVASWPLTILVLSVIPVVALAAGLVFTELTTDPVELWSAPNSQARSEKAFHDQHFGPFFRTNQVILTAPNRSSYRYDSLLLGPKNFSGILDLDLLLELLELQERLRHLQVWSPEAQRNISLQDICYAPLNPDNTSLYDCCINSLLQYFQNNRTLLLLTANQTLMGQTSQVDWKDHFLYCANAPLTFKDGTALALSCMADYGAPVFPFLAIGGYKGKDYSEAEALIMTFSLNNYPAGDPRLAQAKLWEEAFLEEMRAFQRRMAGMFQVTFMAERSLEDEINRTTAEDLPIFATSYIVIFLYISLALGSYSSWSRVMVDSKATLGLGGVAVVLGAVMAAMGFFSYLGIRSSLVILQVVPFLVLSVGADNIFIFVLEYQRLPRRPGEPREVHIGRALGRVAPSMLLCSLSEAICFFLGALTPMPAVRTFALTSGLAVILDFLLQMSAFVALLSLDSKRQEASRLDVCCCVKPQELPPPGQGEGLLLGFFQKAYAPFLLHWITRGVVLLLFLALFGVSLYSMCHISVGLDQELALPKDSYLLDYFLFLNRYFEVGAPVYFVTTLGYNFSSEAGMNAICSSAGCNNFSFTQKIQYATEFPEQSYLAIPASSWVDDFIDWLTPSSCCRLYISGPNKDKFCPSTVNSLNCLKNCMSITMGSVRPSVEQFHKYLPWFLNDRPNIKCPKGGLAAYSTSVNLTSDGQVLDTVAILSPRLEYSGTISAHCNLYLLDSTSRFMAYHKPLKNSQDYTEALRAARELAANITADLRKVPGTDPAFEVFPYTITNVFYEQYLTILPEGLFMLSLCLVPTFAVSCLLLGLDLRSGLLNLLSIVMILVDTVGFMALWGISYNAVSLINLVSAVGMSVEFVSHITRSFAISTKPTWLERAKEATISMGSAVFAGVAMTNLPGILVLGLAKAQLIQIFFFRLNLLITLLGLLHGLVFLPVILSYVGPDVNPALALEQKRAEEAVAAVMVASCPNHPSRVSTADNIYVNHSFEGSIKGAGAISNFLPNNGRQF
# Sequence of UniProt P15559 (P15559 whole entry, looked up): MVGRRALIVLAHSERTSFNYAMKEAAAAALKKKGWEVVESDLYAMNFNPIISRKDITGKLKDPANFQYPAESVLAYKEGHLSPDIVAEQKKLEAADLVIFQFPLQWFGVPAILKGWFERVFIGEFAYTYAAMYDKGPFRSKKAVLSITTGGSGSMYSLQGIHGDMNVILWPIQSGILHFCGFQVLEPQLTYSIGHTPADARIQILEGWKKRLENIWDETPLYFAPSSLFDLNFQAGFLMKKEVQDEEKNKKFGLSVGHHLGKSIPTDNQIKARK
# Sequence of UniProt Q4G0T1 (Q4G0T1 whole entry, looked up): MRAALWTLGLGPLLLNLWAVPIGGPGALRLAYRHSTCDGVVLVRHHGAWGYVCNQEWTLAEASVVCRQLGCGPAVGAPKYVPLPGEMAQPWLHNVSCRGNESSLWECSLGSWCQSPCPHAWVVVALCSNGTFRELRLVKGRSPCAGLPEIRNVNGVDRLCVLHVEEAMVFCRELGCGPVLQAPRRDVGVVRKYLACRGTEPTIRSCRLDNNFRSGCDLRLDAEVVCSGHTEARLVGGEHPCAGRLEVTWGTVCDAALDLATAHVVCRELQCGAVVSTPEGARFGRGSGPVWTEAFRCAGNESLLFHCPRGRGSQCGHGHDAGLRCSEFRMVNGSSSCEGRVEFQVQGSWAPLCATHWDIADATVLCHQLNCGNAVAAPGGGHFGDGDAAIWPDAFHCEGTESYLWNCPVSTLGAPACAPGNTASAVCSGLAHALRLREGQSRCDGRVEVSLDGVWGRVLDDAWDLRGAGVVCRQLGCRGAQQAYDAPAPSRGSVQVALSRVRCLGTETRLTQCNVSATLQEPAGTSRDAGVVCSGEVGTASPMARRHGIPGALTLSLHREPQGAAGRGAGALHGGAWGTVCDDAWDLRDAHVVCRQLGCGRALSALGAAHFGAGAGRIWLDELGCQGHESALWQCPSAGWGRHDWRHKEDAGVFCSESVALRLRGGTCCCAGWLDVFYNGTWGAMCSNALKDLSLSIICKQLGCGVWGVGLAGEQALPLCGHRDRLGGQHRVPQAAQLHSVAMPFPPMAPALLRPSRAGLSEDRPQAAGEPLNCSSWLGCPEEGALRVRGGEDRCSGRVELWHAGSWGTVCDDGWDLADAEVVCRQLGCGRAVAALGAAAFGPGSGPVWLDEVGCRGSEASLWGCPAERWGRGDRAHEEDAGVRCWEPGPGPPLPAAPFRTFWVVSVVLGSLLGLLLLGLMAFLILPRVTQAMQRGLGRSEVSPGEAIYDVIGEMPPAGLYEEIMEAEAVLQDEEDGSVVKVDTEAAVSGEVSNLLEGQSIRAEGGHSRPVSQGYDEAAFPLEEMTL
# Sequence of UniProt Q9UK23 (Q9UK23 whole entry, looked up): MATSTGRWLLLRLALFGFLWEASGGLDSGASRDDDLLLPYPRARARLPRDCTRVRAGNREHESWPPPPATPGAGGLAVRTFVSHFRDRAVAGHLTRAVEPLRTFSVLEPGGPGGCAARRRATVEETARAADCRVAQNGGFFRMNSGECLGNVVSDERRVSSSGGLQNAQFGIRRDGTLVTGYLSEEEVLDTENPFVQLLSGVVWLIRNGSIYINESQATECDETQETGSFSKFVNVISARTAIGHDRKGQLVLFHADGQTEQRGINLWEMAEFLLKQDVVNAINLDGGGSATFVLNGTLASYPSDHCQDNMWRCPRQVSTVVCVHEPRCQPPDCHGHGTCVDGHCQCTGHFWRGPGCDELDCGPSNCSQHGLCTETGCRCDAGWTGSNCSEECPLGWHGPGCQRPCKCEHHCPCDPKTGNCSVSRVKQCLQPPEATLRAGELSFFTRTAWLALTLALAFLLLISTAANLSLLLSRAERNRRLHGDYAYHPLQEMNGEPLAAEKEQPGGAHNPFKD
# Sequence of UniProt P51956 (P51956 whole entry, looked up): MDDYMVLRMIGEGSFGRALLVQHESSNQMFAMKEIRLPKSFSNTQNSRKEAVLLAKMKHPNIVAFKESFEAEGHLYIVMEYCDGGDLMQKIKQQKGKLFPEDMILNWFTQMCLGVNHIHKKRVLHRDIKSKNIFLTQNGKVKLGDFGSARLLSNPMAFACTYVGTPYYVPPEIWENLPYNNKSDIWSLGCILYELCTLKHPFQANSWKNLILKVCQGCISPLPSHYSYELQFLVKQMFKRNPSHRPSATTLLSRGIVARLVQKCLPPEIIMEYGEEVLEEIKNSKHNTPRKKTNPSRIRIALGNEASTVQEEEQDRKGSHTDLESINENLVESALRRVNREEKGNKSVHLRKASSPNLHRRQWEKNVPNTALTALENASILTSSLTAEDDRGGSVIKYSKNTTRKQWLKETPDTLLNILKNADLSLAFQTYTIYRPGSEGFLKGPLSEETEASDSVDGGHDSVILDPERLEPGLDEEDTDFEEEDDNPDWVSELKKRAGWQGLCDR
Target,log2 fold change (saracatinib),log2 fold change (sotrastaurin),log2 fold change (alvocidib),log2 fold change (Tubastatin A),log2 fold change [1],log2 fold change (defactinib),log2 fold change (rucaparib),log2 fold change [2],log2 fold change (encorafenib),log2 fold change [3]
NQO1 (UniProt P15559),-0.076,-0.002,-0.108,0.027,0.161,-0.038,-0.077,-0.008,0.005,-0.022
NEK3 (UniProt P51956),0.022,-0.125,-0.169,-0.194,-0.027,-0.182,-0.013,0.007,0,0.036
NDUFA6 (UniProt P56556),-0.037,0.003,-0.122,0.021,-0.039,-0.068,0.006,0.044,0.034,-0.039
MNAT1 (UniProt P51948),-0.017,0,-0.002,0.006,0.012,-0.03,-0.046,-0.004,-0.006,-0.009
MRPL34 (UniProt Q9BQ48),-0.09,0,0.117,0.119,0.086,0.138,0.101,0.169,0.055,0.035
NPC1 (UniProt O15118),0.077,0.007,0.041,-0.045,0.02,0.01,-0.147,-0.049,-0.012,-0.006
MTHFS (UniProt P49914),-0.023,-0.017,-0.078,0.043,0.065,-0.053,0.013,-0.004,0.007,0.014
MON2 isoform 5 (UniProt Q7Z3U7),-0.089,-0.001,-0.056,-0.005,0.02,-0.011,0.01,0.044,0.026,-0.025
MRPS35 (UniProt P82673),-0.18,-0.033,0.01,0.078,-0.022,0.043,0.071,0.062,0.039,0.007
PAFAH2 (UniProt Q99487),0.023,-0.074,-0.112,-0.196,-0.179,-0.093,–,-0.133,–,-0.067
MLX (UniProt Q9UH92),-0.171,-0.084,-0.037,0.075,-0.149,–,-0.169,0.004,0.149,–
NNMT (UniProt P40261),-0.041,0.01,-0.087,-0.081,0.016,0.004,-0.078,0.021,-0.021,0.038
MRPL47 (UniProt Q9HD33),-0.168,-0.024,0.113,0.081,-0.028,0.151,-0.122,0.17,0.063,-0.022
OTUD6B (UniProt Q8N6M0),-0.009,-0.035,-0.147,-0.007,-0.008,-0.138,0.019,0.001,0.122,-0.055
NUMBL (UniProt Q9Y6R0),-0.088,-0.412 (active),0.07,–,0.144,-0.101,–,-0.015,–,0.098
OXSM (UniProt Q9NWU1),0.095,0.067,-0.046,-0.01,0.038,-0.059,-0.018,-0.033,-0.007,-0.019
NELFB isoform 2 (UniProt Q8WX92),-0.016,-0.065,-0.199,0.04,-0.026,-0.199,-0.034,-0.005,0.079,-0.057

Target,log2 fold change (saracatinib),log2 fold change (sotrastaurin),log2 fold change (alvocidib),log2 fold change (Tubastatin A),log2 fold change [1],log2 fold change (defactinib),log2 fold change (rucaparib),log2 fold change [2],log2 fold change (encorafenib),log2 fold change [3]
NRDC isoform 2 (UniProt O43847),-0.024,-0.028,-0.078,-0.009,-0.033,-0.077,0.092,0.01,0.024,-0.076
NOL11 (UniProt Q9H8H0),0.093,0.022,0.089,-0.08,0.007,0.186,0.071,0.002,-0.012,-0.009
NAGPA (UniProt Q9UK23),-0.009,-0.017,-0.008,0.068,0.022,–,-0.132,-0.049,0.014,–
NDUFA7 (UniProt O95182),-0.037,0.047,-0.01,-0.148,-0.042,0,0.046,-0.031,-0.042,-0.008
NA isoform 3 (UniProt Q4G0T1),-0.011,0.035,0.039,0.04,0.007,0.034,–,-0.053,–,-0.001
PAK1 isoform 2 (UniProt Q13153),0.074,-0.015,-0.026,-0.098,0.009,0.039,-0.082,-0.009,0.033,0.048
MPHOSPH8 isoform 2 (UniProt Q99549),0.088,0.018,0.005,0,–,0.015,–,-0.064,–,0.013
MTFR1L (UniProt Q9H019),0.052,-0.037,-0.106,0.052,-0.024,-0.085,–,-0.054,–,-0.14
"MTHFD1, A0A384N5Y3",-0.047,0.025,-0.129,0.032,–,-0.173,-0.039,-0.004,-0.003,-0.036
OPHN1 (UniProt O60890),-0.033,0.011,0.094,-0.008,-0.036,–,-0.011,-0.01,0.038,–
MON1A (UniProt Q86VX9),0.013,0.058,–,0.047,-0.103,–,-0.023,0.029,0.253,–
NDUFS8 (UniProt O00217),-0.011,-0.061,-0.081,-0.04,-0.037,-0.009,-0.093,0.017,0.059,-0.026
"NA, A0A2R8Y3M9",0.171,0.191,0.214,–,–,–,–,-0.04,–,–
NPC1L1 (UniProt Q9UHC9),-0.026,0.033,0.013,0.005,–,-0.093,-0.06,-0.051,-0.038,0.093
MSANTD2 (UniProt Q6P1R3),-0.248,0.105,–,0.032,–,-0.113,-0.32,0.03,-0.067,-0.01
NSUN2 (UniProt Q08J23),0.008,-0.243,-0.328 (active),-0.008,-0.081,-0.281 (active),-0.021,-0.083,0.004,0.009
